From PubChem BioAssay
The list is not random: actives were taken first. Their share in the collection is about 2.5%.
Cruzain Triton: cruzain (T. cruzi) inhibition with detergent | purified cruzain, Z-FR-AMC fluorescence, 0.01% Triton | Potency, µM, for the others: max response, negative = inhibition, usual class: inhibitors | actives 0.43% (n = 200,000) | P25779;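 note: plate controls were neutral wells for no effect and buffer without enzyme for full effect; nearly all actives have a fitted effect of over 40% in size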
Target sequence (P25779 123-467 limits assumed): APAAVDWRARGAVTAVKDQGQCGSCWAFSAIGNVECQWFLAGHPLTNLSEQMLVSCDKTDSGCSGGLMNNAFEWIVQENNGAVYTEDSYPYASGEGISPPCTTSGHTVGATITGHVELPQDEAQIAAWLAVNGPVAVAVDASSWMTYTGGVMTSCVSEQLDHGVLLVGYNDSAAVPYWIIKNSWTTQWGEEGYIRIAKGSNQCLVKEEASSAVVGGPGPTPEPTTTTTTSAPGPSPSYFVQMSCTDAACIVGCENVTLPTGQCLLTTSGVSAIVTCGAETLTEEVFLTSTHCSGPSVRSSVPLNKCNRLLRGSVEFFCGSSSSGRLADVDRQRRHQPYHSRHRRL
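Compounds were screened in titration against cruzain (1.5 nM) with 0.01% Triton X-100 to counter colloidal aggregation. Activity was the AMC fluorescence increase over 60 s after adding 2 uM Z-FR-AMC at pH 5.5.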
Cruzain noTriton: cruzain (T. cruzi) inhibition without detergent; P25779; purified cruzain, Z-FR-AMC fluorescence, no detergent; Potency, µM, for the others: max response, negative = inhibition, most hits filed as inhibitors; actives 2.3% (n = 200,000);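 note: plate controls were enzyme without inhibitor for no effect and buffer without enzyme for full effect; nearly all actives have a fitted effect of over 40% in size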
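Purified cruzain at 1.5 nM, pre-incubated 15 min with compound at room temperature in 100 mM sodium acetate pH 5.5, 5 mM DTT, 0.00005% Triton X-100. Reaction started with 2 uM Z-FR-AMC; AMC fluorescence increase over 60 s gives rate.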
* marks the source's active call; other numbers are inactive results; ? = inconclusive; ! = a repeat was not active. Calls come from the whole dose curve; as a rule, active = well fitted curve in the direction sought with a large enough effect; inconclusive = small, poorly fitted or top-dose-only effect, or another doubt; inactive = no such curve, though single readings can be large; an effect the other way counts as inactive or inconclusive. Potency is the fitted concentration of half-maximal effect.

SMILES	Cruzain Triton	Cruzain noTriton
Cc1ccc(Cn2c(C(=O)Nc3cccc(Cl)c3)cc3sccc32)cc1	-5%	25µM*
COc1cc(/C(C)=N\NC(N)=S)cc(OC)c1OC	5µM*	1.3µM*
CC1CCN(CC(=O)Nc2sc3c(c2C#N)CCC3)CC1	-8%	9%
Cc1ccc(C(=O)C(OC(=O)CN2C(=O)c3ccccc3C2=O)c2ccccc2)cc1 (stereo not drawn)	3%	?
COc1ccc(NC(=O)C(=O)N/N=C/c2cc(C)n(-c3cccc(Cl)c3Cl)c2C)c(OC)c1	-4%	13µM*
O=C(CSc1ncc2c(n1)-c1ccccc1N(Cc1ccc(F)cc1)S2(=O)=O)c1ccc(Br)cc1	-3%	?
COc1ccc(Br)cc1C1CC(=O)N2CN(Cc3ccccc3)CSC2=C1C#N (stereo not drawn)	?	32µM*
O=C(COC(=O)c1cccc(N2C(=O)c3ccccc3C2=O)c1)Nc1ccccc1	-2%	6%
CCn1c2ccccc2c2cc(NC(=O)CSc3nnc(-c4cccc(C)c4)o3)ccc21	7%	7.9µM*
CC1=NCCc2c1[nH]c1cc(O)ccc21	28µM*!	13µM*!
Cc1cc(C)c2oc(-c3cccc(NC(=O)COc4ccc([N+](=O)[O-])cc4)c3)nc2c1	1%	1%
N=C1S/C(=C\c2ccccc2F)C(=O)N1c1ccc(F)cc1	-3%	?
CCN(CC)S(=O)(=O)c1ccc(NC(=O)c2nn(C)c3c2CSc2ccccc2-3)cc1	-4%	4%
O=c1c2ccccc2n(Cc2ccccc2F)c(=O)n1-c1cccc(F)c1	-2%	-4%
COc1ccccc1N(CC(=O)Nc1ccccc1F)S(C)(=O)=O	-1%	-4%
CCCCOc1ccccc1NC(=O)CC1Nc2ccccc2NC1=O (stereo not drawn)	0%	25µM*
CCOc1ccccc1NC(=O)C1CCN(S(=O)(=O)c2ccc3[nH]c(=O)oc3c2)CC1	-2%	-1%
CCn1c(SCC(=O)Nc2oc(-c3ccccc3)c(-c3ccccc3)c2C#N)nnc1-c1cc(OC)cc(OC)c1	5%	7.9µM*
CC1CCN(S(=O)(=O)c2ccc(NC(=O)Cn3nnc(-c4ccccc4)n3)cc2)CC1	1%	?
Cc1ccc2[nH]c(=O)c(CN(Cc3ccccc3)Cc3nnnn3C3CCCC3)cc2c1	-12%	12%
CCc1cc2cc(C)ccc2nc1SCC(=O)Nc1cc(C)on1	2%	-12%
Cc1c(Cl)cccc1NC(=O)Cn1c(=O)nc(-c2ccccc2)c2ccccc21	1%	-6%
CCc1ccccc1NC(=O)C1CCCN(c2cnccn2)C1 (stereo not drawn)	-1%	7%
CN1CCN(c2cc(N3CCc4ccccc4C3)c(F)cc2[N+](=O)[O-])CC1	-1%	12%
CCN(CCO)C[C@H]1CCC[C@H]2CCCC[C@@H]21	-2%	-3%
SMILES	Cruzain Triton	Cruzain noTriton
Cc1csc(SCC(=O)c2cc(C)n(Cc3cccs3)c2C)n1	-3%	7%
COc1cccc(CN2CC(O)=C(c3nc(-c4ccc(Cl)cc4)cs3)C2=N)c1	-10%	13µM*
CCOC(=O)c1c(-c2ccccc2)oc2ccc(OCc3cccc(Br)c3)cc12	-6%	10µM*
COC(=O)CN(C#N)c1nc(OC)nc(N(C)C)n1	28µM*	20µM*
CCOc1ccc(-c2c(C)nn3c(C)c(C(=O)Nc4cc(C)cc(C)c4)cnc23)cc1OCC	5%	-1%
Cc1ccc(C)n1N1C(=O)/C(=C\c2ccc(Cl)cc2)SC1=S	-6%	?
O=C(N/N=C\c1ccc(CN(Cc2ccc(Cl)cc2)S(=O)(=O)c2ccccc2)o1)C(=O)Nc1ccc(F)cc1	2%	7.9µM*
C=CC(=O)OCCCCCCOC(=O)C=C	3%	5%
O=C(CN1CCN(c2ccc(O)cc2)CC1)Nc1cc([N+](=O)[O-])ccc1Cl	-24%	25µM*
CN(C)c1ccc(NC(=O)c2sc(SCC(=O)Nc3nccs3)nc2N)cc1	-7%	?
COc1cccc(-c2ccc3c(N)c(C(=O)c4ccc(Br)cc4)sc3n2)c1	-3%	7.9µM*
CC(=O)N1CCN(c2csc3ccc(F)cc3c2=O)CC1	-3%	-9%
COC(=O)c1ccc(NC(=O)COc2ccccc2OC)cc1	-1%	-3%
O=S(=O)(Nc1cc(Sc2cccc3cccnc23)c(O)c2ccccc12)c1ccccc1	0%	3.2µM*
c1ccc(-c2nnc(-c3ccccn3)nc2NC2CCCCC2)cc1	0%	13%
Cn1c(=O)nc2n(Cc3ccccc3)c3ccccc3cc-2c1=O	?	-9%
CCCCn1c(O)c(/C=C2\C=NN=C2c2ccccc2)sc1=S	-4%	?
CCOC(=O)c1c(C#N)c(SCC(=O)Nc2ccc(OC)cc2)nc2c1CN(CC)CC2	-3%	25µM*
CCOC(=O)CSc1nc2c(c(-c3ccc(C)o3)c1C#N)CCCC2	-11%	23%
